Measured values: PubChem BioAssay (Tox21)
Records with an inconclusive call do not appear. Entries that show only a call come without a potency. The source made the active and inactive calls. Unless noted, calls follow the shape of the dose curve; as a rule, active = well fitted curve in the direction sought with a large enough effect in the repeat runs; inconclusive = weak or mixed curves; inactive = no such curve, though single readings can be large; an effect the other way counts as inactive or inconclusive.

How the values were obtained:
[1] = qHTS assay to identify aromatase inhibitors - cell viability counter screen (AID 743084);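 also: cells stimulated with testosterone during compound exposure; nearly all actives have a fitted effect of over 55% in size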
[2] = molecular target: Aryl hydrocarbon receptor (Homo sapiens) (UniProt P35869); experiment: qHTS assay to identify small molecule that activate the aryl hydrocarbon receptor (AhR) signaling pathway (AID 743085); also: nearly all actives have a fitted effect of over 15% in size; also: potency is read from the fitted curve at half-maximal effect;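 as to activation: HG2L7.5c1 human HepG2 liver cells with stably integrated DRE-driven firefly reporter; series mostly up to about 70 µM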
In short: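 HepG2 cells (HG2L7.5c1) stably carrying a firefly luciferase reporter driven by 20 dioxin responsive elements were exposed to compound for 24 h at 37C after a 5 h settling period; luminescence rise (ONE-Glo) indicated activation.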

[3] = qHTS assay to identify small molecule that activate the aryl hydrocarbon receptor (AhR) signaling pathway - cell viability counter screen (AID 743086);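 also: HepG2 liver cells carrying the AhR DRE luciferase reporter; series mostly up to about 70 µM; nearly all actives have a fitted effect of over 45% in size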
In short: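 HepG2-AhR-luc (HG2L7.5c1) cells, 4000/well, treated 24 h at 37 C with compound; viability measured as CellTiter-Fluor fluorescence after 30 min in the same wells as the luciferase read.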

[4] = molecular target: Peroxisome proliferator-activated receptor gamma (Homo sapiens) (UniProt P37231); experiment: qHTS assay to identify small molecule agonists of the peroxisome proliferator-activated receptor gamma (PPARg) signaling pathway (AID 743094; active = well fitted activation curve with a large enough effect in the signal ratio in the repeat runs, not every such curve was filed as active; the % refers to the signal ratio)
In short: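 Reporter activation was scored by fluorescence of cleaved LiveBLAzer B/G substrate (1 h, room temperature) in PPARg-bla HEK293H cells previously treated 17 h at 37C with DMSO-dissolved compounds.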

[5] = qHTS assay to identify small molecule antagonists of the peroxisome proliferator-activated receptor gamma (PPARg) signaling pathway - cell viability counter screen (AID 743194); also: nearly all actives have a fitted effect of over 55% in size; also: potency is read from the fitted curve at half-maximal effect
In short: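 Cytotoxicity counter screen in PPARg-bla HEK293H cells, same wells as reporter assay. Compounds plus 50 nM rosiglitazone (final) for 17 h at 37 C, then viability read by CellTiter-Glo luminescence.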

[6] = qHTS assay for small molecule agonists of the antioxidant response element (ARE) signaling pathway - cell viability counter screen (AID 743203; calls by dose curve; also: nearly all actives have a fitted effect of over 55% in size; also: potency is read from the fitted curve at half-maximal effect)
In short: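 Viability counter screen: stably transfected ARE-bla HepG2 line, 16 hrs compound exposure at 37C/5% CO2, ATP-based CellTiter-Glo luminescence measured in the reporter wells.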

[7] = qHTS assay for small molecule activators of the heat shock response signaling pathway - cell viability counter screen (AID 743209); also: nearly all actives have a fitted effect of over 50% in size
In short: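 Viability of HSE-bla HeLa cells is measured with CellTiter-Glo in the wells already used for the reporter read. Compound exposure lasts 5 h at 37 C, and luminescence is read after 30 min at room temperature.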

[8] = qHTS assay for small molecule activators of the heat shock response signaling pathway (AID 743210; active = well fitted activation curve with a large enough effect in the signal ratio in the repeat runs, with a control signal flat, not every such curve was filed as active; the % refers to the signal ratio;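 also: HeLa cells with beta-lactamase reporter driven by heat shock elements; series mostly up to about 63 µM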)
In short: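 Following overnight attachment, HSE-bla HeLa cells received test compounds for 5 h at 37 C; beta-lactamase activity was then detected via FRET substrate fluorescence.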

[9] = qHTS assay to identify small molecule agonists of the peroxisome proliferator-activated receptor delta (PPARd) signaling pathway - cell viability counter screen (AID 743211); also: nearly all actives have a fitted effect of over 55% in size; also: potency is read from the fitted curve at half-maximal effect
In short: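 PPARd-bla HEK293H cells (UAS-beta-lactamase reporter) were treated with compounds for 17 h at 37 C. Viability was then read in the same wells by CellTiter-Glo luminescence after 30 min at room temperature.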

[10] = molecular target: Peroxisome proliferator-activated receptor delta (Homo sapiens) (UniProt Q03181); experiment: qHTS assay to identify small molecule agonists of the peroxisome proliferator-activated receptor delta (PPARd) signaling pathway (AID 743212; calls by dose curve)
In short: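 Tox21 library screened in GeneBLAzer PPARd UAS-bla HEK293H cells. After compound treatment at 37 C, a FRET-based beta-lactamase substrate was applied for 2 h and fluorescence recorded.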

[11] = molecular target: Peroxisome proliferator-activated receptor delta (Homo sapiens) (UniProt Q03181); experiment: qHTS assay to identify small molecule antagonists of the peroxisome proliferator-activated receptor delta (PPARd) signaling pathway (AID 743215; active = well fitted inhibition curve with a large enough effect in the signal ratio in the repeat runs, not every such curve was filed as active; the % refers to the signal ratio;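 also: cells stimulated with agonist L165041 at 300 nM final during compound exposure; series mostly up to about 62 µM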)
In short: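 Plated HEK293H PPARd-bla cells rested 5 h at 37 C and 5% CO2. Compound, then agonist L165041 at 300 nM final, was added; 17 h at 37 C followed. Substrate loading, 2 h room temperature, fluorescence measured.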

[12] = molecular target: Bile acid receptor (Homo sapiens) (UniProt Q96RI1); experiment: qHTS assay to identify small molecule antagonists of the farnesoid-X-receptor (FXR) signaling pathway (AID 743217; active = well fitted inhibition curve with a large enough effect in the signal ratio in the repeat runs, not every such curve was filed as active; the % refers to the signal ratio)
In short: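 Screen of the Tox21 10K library in quantitative HTS format using FXR-UAS-bla HEK 293T reporter cells. Agonist chenodeoxycholic acid, 50 uM final, added with compounds; 16 h incubation at 37 °C; beta-lactamase FRET fluorescence measured.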

[13] = qHTS assay to identify small molecule agonists of the farnesoid-X-receptor (FXR) signaling pathway - cell viability counter screen (AID 743218); also: nearly all actives have a fitted effect of over 45% in size
In short: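 Viability of FXR-bla HEK 293T cells is measured by ATP-based CellTiter-Glo luminescence following 16 h compound treatment at 37 C and a prior 2 h room-temperature beta-lactamase substrate step.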

[14] = molecular target: Bile acid receptor (Homo sapiens) (UniProt Q96RI1); experiment: qHTS assay to identify small molecule agonists of the farnesoid-X-receptor (FXR) signaling pathway (AID 743220; active = well fitted activation curve with a large enough effect in the signal ratio in the repeat runs, not every such curve was filed as active; the % refers to the signal ratio)
In short: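 FXR-UAS-bla HEK 293T cells carrying a UAS-driven beta-lactamase reporter were plated for 5 h at 37C/5% CO2, then exposed to DMSO-dissolved Tox21 10K compounds for 16 h at 37C. A LiveBLAzer B/G FRET substrate was loaded for 2 h at room temperature before fluorescence reading.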

[15] = qHTS assay to identify small molecule antagonists of the farnesoid-X-receptor (FXR) signaling pathway - cell viability counter screen (AID 743221; active = well fitted cell-killing curve with a large enough effect in the repeat runs, not every such curve was filed as active; also: nearly all actives have a fitted effect of over 50% in size)
In short: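 FXR-UAS-bla HEK 293T cells were treated with test compounds plus chenodeoxycholic acid (50 uM final) for 16 h at 37 C. Cell viability in the same wells was then read as CellTiter-Glo luminescence after 30 min at room temperature.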

[16] = molecular target: Peroxisome proliferator-activated receptor gamma (Homo sapiens) (UniProt P37231); experiment: qHTS assay to identify small molecule antagonists of the peroxisome proliferator-activated receptor gamma (PPARg) signaling pathway (AID 743191; calls by dose curve; also: nearly all actives have a fitted effect of over 30% in size; also: potency is read from the fitted curve at half-maximal effect)
In short: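 GeneBLAzer PPARg UAS-bla HEK293H cells, 5 h post-plating, exposed to compounds 17 h at 37C. LiveBLAzer B/G FRET substrate added for 1 h at room temperature; beta-lactamase reporter read by fluorescence intensity.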

[17] = qHTS assay to identify small molecule antagonists of the peroxisome proliferator-activated receptor delta (PPARd) signaling pathway - cell viability counter screen (AID 743213); also: nearly all actives have a fitted effect of over 50% in size
In short: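 PPARd-bla HEK293H cells (3000/well) got compound plus 300 nM L165041 agonist for 17 h at 37 C. Viability in the same wells came from CellTiter-Glo luminescence after 30 min at room temperature.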

[18] = molecular target: Vitamin D3 receptor (Homo sapiens) (UniProt P11473); experiment: qHTS assay to identify small molecule agonists of the vitamin D receptor (VDR) signaling pathway (AID 743222; calls by dose curve)
In short: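 Fluorescence from cleaved LiveBLAzer B/G FRET substrate served as readout. VDR-bla cells had been treated 16 h at 37C with test compounds in DMSO, following a 4 h settling period, and substrate was loaded for 2 h at RT.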

[19] = qHTS assay for small molecule agonists of the antioxidant response element (ARE) signaling pathway (AID 743202; active = well fitted activation curve with a large enough effect in the signal ratio in the repeat runs, not every such curve was filed as active; the % refers to the signal ratio)
In short: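 HepG2 ARE-bla cells; 16 h treatment at 37 C; FRET-based beta-lactamase fluorescence read after 2 h substrate incubation at room temperature.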

[20] = molecular target: Vitamin D3 receptor (Homo sapiens) (UniProt P11473); experiment: qHTS assay to identify small molecule antagonists of the vitamin D receptor (VDR) signaling pathway (AID 743223; active = well fitted inhibition curve with a large enough effect in the signal ratio in the repeat runs, not every such curve was filed as active; the % refers to the signal ratio)
In short: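 VDR-bla cells were plated, incubated 4 h at 37C, then given compound and 1alpha,25-dihydroxyvitamin D3 (3 nM final). After 16 h at 37C, LiveBLAzer B/G FRET substrate was added for 2 h at room temperature and fluorescence read.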

Chain of Peroxisome proliferator-activated receptor gamma (Homo sapiens) (P37231 whole entry, looked up): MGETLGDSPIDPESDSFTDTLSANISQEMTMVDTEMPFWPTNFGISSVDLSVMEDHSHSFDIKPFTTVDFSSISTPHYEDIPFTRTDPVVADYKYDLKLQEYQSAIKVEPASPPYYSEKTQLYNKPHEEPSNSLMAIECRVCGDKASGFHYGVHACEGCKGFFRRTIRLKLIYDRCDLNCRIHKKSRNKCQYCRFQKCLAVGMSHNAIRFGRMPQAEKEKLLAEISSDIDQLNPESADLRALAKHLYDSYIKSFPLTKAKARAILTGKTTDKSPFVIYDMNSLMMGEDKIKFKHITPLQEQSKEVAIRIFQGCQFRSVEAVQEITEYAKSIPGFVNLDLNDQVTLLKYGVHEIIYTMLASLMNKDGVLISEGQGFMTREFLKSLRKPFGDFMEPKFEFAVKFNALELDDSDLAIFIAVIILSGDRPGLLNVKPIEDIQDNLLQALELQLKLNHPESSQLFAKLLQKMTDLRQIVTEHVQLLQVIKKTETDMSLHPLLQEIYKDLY
Chain of Aryl hydrocarbon receptor (Homo sapiens) (P35869 whole entry, looked up): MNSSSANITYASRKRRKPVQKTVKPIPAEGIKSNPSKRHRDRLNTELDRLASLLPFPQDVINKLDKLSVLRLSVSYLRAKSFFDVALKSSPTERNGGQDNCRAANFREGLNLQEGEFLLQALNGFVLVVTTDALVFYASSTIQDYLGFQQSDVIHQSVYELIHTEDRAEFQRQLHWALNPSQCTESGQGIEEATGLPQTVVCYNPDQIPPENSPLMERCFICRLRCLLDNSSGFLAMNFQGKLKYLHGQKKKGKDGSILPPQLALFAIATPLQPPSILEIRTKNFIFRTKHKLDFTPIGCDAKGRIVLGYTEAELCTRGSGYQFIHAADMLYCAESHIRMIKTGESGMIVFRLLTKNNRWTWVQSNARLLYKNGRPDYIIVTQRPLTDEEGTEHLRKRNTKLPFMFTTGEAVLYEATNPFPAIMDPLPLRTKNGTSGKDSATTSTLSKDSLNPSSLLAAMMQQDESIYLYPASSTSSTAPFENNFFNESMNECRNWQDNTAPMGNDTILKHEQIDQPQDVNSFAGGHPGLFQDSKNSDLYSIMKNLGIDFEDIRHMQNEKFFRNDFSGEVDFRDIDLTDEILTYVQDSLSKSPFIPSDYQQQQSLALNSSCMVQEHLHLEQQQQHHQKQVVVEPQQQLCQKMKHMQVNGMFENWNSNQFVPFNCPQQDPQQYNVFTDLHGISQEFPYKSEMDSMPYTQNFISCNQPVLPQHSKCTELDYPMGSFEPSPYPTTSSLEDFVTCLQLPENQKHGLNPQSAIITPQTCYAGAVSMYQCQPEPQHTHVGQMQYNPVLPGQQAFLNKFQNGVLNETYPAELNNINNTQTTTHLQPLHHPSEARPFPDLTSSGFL
Chain of Vitamin D3 receptor (Homo sapiens) (P11473 whole entry, looked up): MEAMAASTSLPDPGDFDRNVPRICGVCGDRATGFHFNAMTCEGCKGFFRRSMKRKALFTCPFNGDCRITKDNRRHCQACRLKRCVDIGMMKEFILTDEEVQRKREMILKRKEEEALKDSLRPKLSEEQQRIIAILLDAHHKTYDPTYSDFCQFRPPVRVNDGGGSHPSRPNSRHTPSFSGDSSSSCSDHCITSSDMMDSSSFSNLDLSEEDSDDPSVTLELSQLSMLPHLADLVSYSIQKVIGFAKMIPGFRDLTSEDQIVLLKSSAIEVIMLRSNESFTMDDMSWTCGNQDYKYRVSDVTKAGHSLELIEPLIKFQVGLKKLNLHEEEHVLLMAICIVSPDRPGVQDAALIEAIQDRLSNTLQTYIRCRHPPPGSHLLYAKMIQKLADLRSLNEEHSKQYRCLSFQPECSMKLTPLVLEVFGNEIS
Chain of Bile acid receptor (Homo sapiens) (Q96RI1 whole entry, looked up): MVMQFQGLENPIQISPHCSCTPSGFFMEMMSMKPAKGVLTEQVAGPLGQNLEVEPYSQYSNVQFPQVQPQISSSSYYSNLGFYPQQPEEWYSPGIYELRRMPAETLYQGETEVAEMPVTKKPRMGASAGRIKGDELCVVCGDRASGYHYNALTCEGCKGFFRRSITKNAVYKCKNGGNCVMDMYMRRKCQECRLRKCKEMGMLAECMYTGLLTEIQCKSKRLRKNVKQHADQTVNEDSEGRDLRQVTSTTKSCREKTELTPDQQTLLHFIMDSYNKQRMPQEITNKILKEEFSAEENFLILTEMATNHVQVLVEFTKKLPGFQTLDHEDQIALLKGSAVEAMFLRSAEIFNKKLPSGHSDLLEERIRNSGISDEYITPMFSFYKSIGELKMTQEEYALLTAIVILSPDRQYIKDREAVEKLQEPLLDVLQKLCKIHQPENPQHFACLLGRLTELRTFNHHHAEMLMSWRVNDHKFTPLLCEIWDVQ
Chain of Peroxisome proliferator-activated receptor delta (Homo sapiens) (Q03181 whole entry, looked up): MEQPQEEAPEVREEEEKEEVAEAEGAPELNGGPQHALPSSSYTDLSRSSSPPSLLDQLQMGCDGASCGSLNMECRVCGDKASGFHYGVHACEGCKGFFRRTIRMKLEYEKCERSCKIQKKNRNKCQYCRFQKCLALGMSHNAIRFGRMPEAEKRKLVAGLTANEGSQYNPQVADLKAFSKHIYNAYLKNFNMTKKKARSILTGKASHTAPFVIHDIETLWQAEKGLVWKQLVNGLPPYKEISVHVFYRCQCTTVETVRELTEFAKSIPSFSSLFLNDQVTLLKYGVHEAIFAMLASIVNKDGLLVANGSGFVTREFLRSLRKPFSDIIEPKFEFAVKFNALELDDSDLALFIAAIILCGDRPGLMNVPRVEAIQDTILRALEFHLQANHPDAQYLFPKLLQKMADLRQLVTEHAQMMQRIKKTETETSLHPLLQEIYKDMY

Structure (SMILES) | Potency [1] | Potency [2] | outcome [3] | Potency [4] | Potency [5] | Potency [6] | outcome [7] | Potency [8] | Potency [9] | outcome [10] | outcome [11] | outcome [12] | Potency [13] | outcome [14] | outcome [15] | Potency [16] | Potency [17] | outcome [18] | Potency [19] | outcome [20]
CCCCC(CC)COC(=O)COc1cc(Cl)c(Cl)cc1Cl (stereo not drawn) | inactive | inactive | inactive | inactive | inactive | inactive | inactive | inactive | inactive | inactive | inactive | inactive | inactive | inactive | inactive | – | – | – | – | –
CC(C)S | inactive | inactive | inactive | inactive | – | inactive | inactive | inactive | inactive | inactive | inactive | – | inactive | – | inactive | inactive | inactive | inactive | – | –
CN(C)Cc1ccccc1 | inactive | inactive | inactive | inactive | inactive | inactive | inactive | inactive | inactive | inactive | inactive | – | inactive | – | inactive | – | – | inactive | inactive | inactive
CCCCCCCCc1ccc(S(=O)(=O)O)cc1 | inactive | inactive | inactive | inactive | – | inactive | inactive | inactive | 43.3 µM (active) | – | inactive | inactive | inactive | inactive | inactive | 43.3 µM (active) | – | inactive | – | inactive
CCCCNCCCC | inactive | inactive | inactive | – | – | inactive | inactive | inactive | inactive | inactive | inactive | – | inactive | – | inactive | inactive | – | inactive | inactive | inactive
CCCCNc1cc(C(=O)O)cc(S(N)(=O)=O)c1Oc1ccccc1 | inactive | inactive | inactive | – | inactive | inactive | inactive | inactive | inactive | – | – | – | inactive | – | inactive | – | – | inactive | inactive | inactive
COc1nc(C)nc(NC(=O)NS(=O)(=O)c2ccccc2OCCCl)n1 | inactive | inactive | inactive | – | inactive | inactive | inactive | inactive | inactive | inactive | inactive | inactive | inactive | inactive | – | inactive | inactive | inactive | inactive | –
CC(C)=CCCC(C)CCOC=O (stereo not drawn) | inactive | inactive | inactive | – | 43.6 µM (active) | 54.5 µM (active) | – | – | inactive | – | inactive | inactive | inactive | inactive | inactive | – | – | inactive | – | –
CCOC(=O)NCCC[Si](OCC)(OCC)OCC | inactive | inactive | inactive | – | – | inactive | inactive | inactive | inactive | inactive | inactive | – | inactive | – | inactive | inactive | inactive | inactive | – | –
O=CCCc1ccccc1 | inactive | inactive | inactive | – | inactive | inactive | inactive | inactive | inactive | inactive | – | – | inactive | – | inactive | – | – | inactive | inactive | inactive
CCCCCOc1ccc(C2SC(=O)NC2=O)cc1OCC (stereo not drawn) | inactive | 29.8 µM (active) | inactive | – | inactive | inactive | inactive | inactive | inactive | – | – | – | inactive | – | – | – | inactive | – | inactive | –
C=CCCCCCCCCO | inactive | inactive | inactive | – | inactive | inactive | inactive | inactive | inactive | – | – | – | inactive | – | inactive | – | inactive | – | inactive | –
COc1ccc2nc(NC(=O)Nc3ccccc3)sc2c1 | inactive | 10.6 µM (active) | inactive | – | inactive | inactive | inactive | – | inactive | – | – | – | inactive | – | inactive | inactive | inactive | inactive | – | –
COC(=O)c1ccc(OC)cc1 | inactive | inactive | inactive | – | – | inactive | inactive | inactive | inactive | – | – | inactive | inactive | inactive | – | inactive | inactive | inactive | inactive | –
CCC1(C)NC(=O)NC1=O (stereo not drawn) | inactive | inactive | inactive | – | inactive | inactive | inactive | – | – | inactive | inactive | inactive | inactive | inactive | inactive | inactive | inactive | inactive | inactive | inactive
C1CSCCS1 | inactive | inactive | inactive | – | – | inactive | inactive | inactive | inactive | inactive | inactive | – | inactive | – | inactive | inactive | – | inactive | inactive | –
CCCCCCCCCCCCOCCOS(=O)(=O)O | inactive | inactive | inactive | – | – | inactive | inactive | inactive | – | – | – | – | inactive | – | – | inactive | – | inactive | – | –
O=C1N(c2ccccc2)c2ccccc2C1(Cc1ccncc1)Cc1ccncc1 | inactive | inactive | inactive | – | inactive | inactive | inactive | – | inactive | inactive | inactive | – | – | – | inactive | inactive | – | inactive | – | –
